Compounds without any hit were thinned out: in the full panel of roughly 79,000, 15% have a hit. Activity calls are given as the source filed them. Cut-off read from the data, not from the text of the source: active = growth inhibition above about 70%; inactive = the rest.
Key:
[1] = NCI Yeast Anticancer Drug Screen. Data for the rad52 strain (AID 147);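 note: 0% = growth of vehicle-treated control cultures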; conditions: S. cerevisiae rad52 mutant growth inhibition, active compounds read high
In short: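 Inhibition of yeast growth, referenced to vehicle controls, was the measured output for a strain with defective DNA damage repair.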

[2] = NCI Yeast Anticancer Drug Screen. Data for the wt1 strain (AID 149);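 note: 0% = growth of vehicle-treated wt1 cultures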; conditions: S. cerevisiae wt1 strain (SPY 50644) growth inhibition, active compounds read high
In short: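 Using yeast strain wt1, compound-induced growth inhibition was determined against vehicle-treated cultures.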

[3] = NCI Yeast Anticancer Drug Screen. Data for the rad50EPP+ strain (AID 151);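 note: 0% = growth of vehicle-treated control cultures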; conditions: S. cerevisiae rad50 mutant strain, active compounds read high
In short: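 Genetically defined yeast (rad50EPP+, DNA damage repair alteration) is grown with compound, and inhibition of growth is expressed relative to vehicle-treated controls.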

[4] = NCI Yeast Anticancer Drug Screen. Data for the mgt1 strain (AID 153); conditions: S. cerevisiae mgt1 mutant growth inhibition, active compounds read high
In short: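 In the mgt1 strain, test compounds were added and growth inhibition was determined relative to vehicle-treated controls.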

[5] = NCI Yeast Anticancer Drug Screen. Data for the rad50 strain (AID 155);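 note: 0% = growth of vehicle-only cultures of the same strain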; conditions: S. cerevisiae rad50 strain growth inhibition, active compounds read high
In short: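 Relative growth inhibition (compound vs vehicle) was measured in yeast with a defined repair-gene alteration.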

[6] = NCI Yeast Anticancer Drug Screen. Data for the mec2-1 strain (AID 157); conditions: S. cerevisiae mec2-1 strain, active compounds read high
In short: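 Each compound was tested on mec2-1 yeast, a strain altered in DNA damage repair or cell cycle control. Growth inhibition is reported relative to vehicle.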

[7] = NCI Yeast Anticancer Drug Screen. Data for the rad14 strain (AID 159);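 note: 0% = growth of vehicle-treated control cultures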; conditions: S. cerevisiae rad14 strain growth inhibition, active compounds read high
In short: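 Screen for anticancer potential: a yeast strain altered in DNA damage repair is grown with compound, and reduced growth is quantified against vehicle controls.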

[8] = NCI Yeast Anticancer Drug Screen. Data for the sgs1 mgt1 strain (AID 161);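 note: 0% = growth of cultures given vehicle only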; conditions: S. cerevisiae sgs1 mgt1 strain, active compounds read high
In short: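 Inhibition of yeast growth, normalised to vehicle-treated controls, is reported for a strain bearing genetic alterations in DNA damage repair.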

[9] = NCI Yeast Anticancer Drug Screen. Data for the CLN2oe strain (AID 163);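 note: 0% = growth of vehicle-only control cultures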; conditions: S. cerevisiae CLN2oe strain, active compounds read high
In short: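 First, the altered yeast strain was treated with each compound; second, its growth was measured; finally, inhibition was derived by comparison with vehicle controls.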

[10] = NCI Yeast Anticancer Drug Screen. Data for the cln2 rad14 strain (AID 165);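 note: 0% = growth equal to vehicle treated cultures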; conditions: S. cerevisiae cln2 rad14 strain, active compounds read high
In short: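 Test compounds were added to cln2 rad14 yeast cultures; inhibition of growth was then determined by comparison with vehicle treatment.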

[11] = NCI Yeast Anticancer Drug Screen. Data for the bub3 strain (AID 167); conditions: S. cerevisiae bub3 mutant strain, active compounds read high
In short: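 Screening used yeast with an engineered genetic alteration affecting cell cycle control. Compound-exposed cultures were compared with vehicle cultures, and reduced growth was taken as inhibition.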

[12] = NCI Yeast Anticancer Drug Screen. Data for the wt2 strain (AID 169);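 note: 0% = growth of vehicle-treated yeast cultures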; conditions: S. cerevisiae wt2 strain growth inhibition, active compounds read high
In short: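 The panel's yeast strains carry defined changes in DNA repair or cell cycle genes. Each strain is grown with compound, and growth loss is scored relative to vehicle.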

[13] = NCI Yeast Anticancer Drug Screen. Data for the mlh1 strain (AID 171);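 note: 0% = growth of vehicle-treated control cultures of the same strain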; conditions: S. cerevisiae mlh1 strain growth inhibition, active compounds read high
In short: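 Inhibition values reflect reduced yeast growth in the presence of compound, referenced to vehicle controls, using a strain chosen for its alteration in DNA repair or cell cycle control.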

[14] = NCI Yeast Anticancer Drug Screen. Data for the sgs1 strain (AID 173);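 note: 0% = growth of vehicle-only control cultures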; conditions: S. cerevisiae sgs1 mutant, active compounds read high
In short: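 Vehicle-treated cultures served as reference for growth inhibition of a yeast strain altered in DNA damage repair or cell cycle control after compound exposure.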

[15] = NCI Yeast Anticancer Drug Screen. Data for the rad18 strain (AID 177); conditions: S. cerevisiae rad18 mutant growth inhibition, active compounds read high
In short: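 Steps: expose repair-mutant yeast to compound; measure growth; express as inhibition relative to vehicle control.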

[16] = NCI Yeast Anticancer Drug Screen. Data for the mlh1 rad18 strain (AID 175); conditions: S. cerevisiae mlh1 rad18 strain growth inhibition, active compounds read high
In short: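 Inhibition values reflect reduced growth of mutant yeast versus vehicle-treated controls following compound exposure; the mutations affect DNA damage repair.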

[17] = at 5.0 µM (retest, dose inferred, filed as 0.5)
[18] = at 50.0 µM (retest, dose inferred, filed as 5.0)

Measured: growth inhibition

O=c1oc2ccccc2c(O)c1C(c1ccc2c(c1)Cc1ccccc1-2)c1c(O)c2ccccc2oc1=O
active: [1]; at 100.0 µM 96% | [2]; at 100.0 µM 97% | [4]; at 33.0 µM 97% | [4]; at 100.0 µM 97% | [5]; at 50.0 µM 70.2% | [5]; at 100.0 µM 96% | [6]; at 33.0 µM 95% | [6]; [18] 92% | [6]; at 50.0 µM 89% | [6]; at 100.0 µM 97% | [7]; at 33.0 µM 97% | [7]; at 100.0 µM 98% | [8]; [18] 96% | [8]; at 50.0 µM 73.4% | [9]; at 33.0 µM 91% | [9]; at 100.0 µM 97% | [10]; [18] 95% | [10]; at 50.0 µM 79% | [11]; [18] 95% | [11]; at 50.0 µM 75.9% | [11]; at 100.0 µM 96% | [12]; at 33.0 µM 95% | [12]; at 100.0 µM 93% | [13]; at 33.0 µM 96% | [13]; at 100.0 µM 98% | [14]; at 33.0 µM 83% | [14]; at 100.0 µM 97% | [15]; at 100.0 µM 96%
inactive: [1]; at 1.2 µM -7% | [1]; at 3.7 µM 15% | [1]; at 11.0 µM 19% | [1]; at 33.0 µM 65% | [2]; at 1.2 µM -16% | [2]; at 3.7 µM -5% | [2]; at 11.0 µM 5% | [2]; at 33.0 µM 53% | [3]; at 1.2 µM -16% | [3]; at 3.7 µM 43% | [3]; at 11.0 µM 46% | [3]; at 33.0 µM 50% | [3]; at 100.0 µM 51% | [4]; at 1.2 µM 6% | [4]; at 3.7 µM 8% | [4]; at 11.0 µM 31% | [5]; at 1.2 µM 1% | [5]; at 3.7 µM 14% | [5]; [17] 17% | [5]; at 11.0 µM 22% | [5]; at 33.0 µM 61% | [5]; [18] 5% | [6]; at 1.2 µM -18% | [6]; at 3.7 µM -4% | [6]; [17] 12% | [6]; at 11.0 µM 25% | [7]; at 1.2 µM 9% | [7]; at 3.7 µM 14% | [7]; at 11.0 µM 18% | [8]; [17] -14% | [9]; at 1.2 µM 23% | [9]; at 3.7 µM 0% | [9]; at 11.0 µM 15% | [10]; [17] 10% | [11]; at 1.2 µM -7% | [11]; at 3.7 µM -2% | [11]; [17] 18% | [11]; at 11.0 µM 13% | [11]; at 33.0 µM 63% | [12]; at 1.2 µM -17% | [12]; at 3.7 µM -14% | [12]; at 11.0 µM 52% | [13]; at 1.2 µM 4% | [13]; at 3.7 µM 3% | [13]; at 11.0 µM 25% | [14]; at 1.2 µM 18% | [14]; at 3.7 µM 29% | [14]; at 11.0 µM 17% | [15]; at 1.2 µM 21% | [15]; at 3.7 µM 25% | [15]; at 11.0 µM 23% | [15]; at 33.0 µM 52%

C[CH2][Sn]1([CH2]C)[O]C2C(O)OC(CO)C(O)C2[O]1 (stereo not drawn)
active: [1]; at 100.0 µM 76% | [6]; [18] 75% | [6]; at 50.0 µM 80.5% | [8]; [18] 71% | [16]; [18] 88% | [16]; at 50.0 µM 72.5% | [15]; at 100.0 µM 73%
inactive: [1]; at 1.2 µM 0% | [1]; at 3.7 µM 10% | [1]; at 11.0 µM 19% | [1]; at 33.0 µM 29% | [2]; at 1.2 µM -8% | [2]; at 3.7 µM -15% | [2]; at 11.0 µM -9% | [2]; at 33.0 µM -2% | [2]; at 100.0 µM 61% | [3]; at 1.2 µM -8% | [3]; at 3.7 µM -21% | [3]; at 11.0 µM -34% | [3]; at 33.0 µM -23% | [3]; at 100.0 µM -17% | [4]; at 1.2 µM -19% | [4]; at 3.7 µM -21% | [4]; at 11.0 µM -3% | [4]; at 33.0 µM 2% | [4]; at 100.0 µM 69% | [5]; at 1.2 µM 12% | [5]; at 3.7 µM 12% | [5]; [17] 17% | [5]; at 11.0 µM -7% | [5]; at 33.0 µM 4% | [5]; [18] 67% | [5]; at 50.0 µM 33.5% | [5]; at 100.0 µM 66% | [6]; at 1.2 µM 10% | [6]; at 3.7 µM 4% | [6]; [17] 8% | [6]; at 11.0 µM 4% | [6]; at 33.0 µM 24% | [6]; at 100.0 µM 67% | [7]; at 1.2 µM 1% | [7]; at 3.7 µM -4% | [7]; at 11.0 µM 2% | [7]; at 33.0 µM -5% | [7]; at 100.0 µM 15% | [8]; [17] 22% | [8]; at 50.0 µM 53.5% | [9]; at 1.2 µM -53% | [9]; at 3.7 µM -73% | [9]; at 11.0 µM -69% | [9]; at 33.0 µM -100% | [9]; at 100.0 µM 45% | [10]; [17] -1% | [10]; [18] 37% | [10]; at 50.0 µM 63.6% | [11]; at 1.2 µM 3% | [11]; at 3.7 µM 4% | [11]; [17] 6% | [11]; at 11.0 µM 10% | [11]; at 33.0 µM 8% | [11]; [18] 69% | [11]; at 50.0 µM 55.6% | [11]; at 100.0 µM 63% | [13]; at 1.2 µM -2% | [13]; at 3.7 µM -2% | [13]; at 11.0 µM -4% | [13]; at 33.0 µM -12% | [13]; at 100.0 µM 39% | [14]; at 1.2 µM -12% | [14]; at 3.7 µM -5% | [14]; at 11.0 µM -8% | [14]; at 33.0 µM 16% | [14]; at 100.0 µM 59% | [16]; [17] 26% | [15]; at 1.2 µM 11% | [15]; at 3.7 µM 0% | [15]; at 11.0 µM 8% | [15]; at 33.0 µM 23%

Br[Se]c1ccccn1
inactive: [1]; at 1.2 µM 2% | [1]; at 3.7 µM 53% | [2]; at 1.2 µM 2% | [2]; at 3.7 µM 10% | [2]; at 11.0 µM 58% | [3]; at 1.2 µM -9% | [3]; at 3.7 µM 59% | [4]; at 1.2 µM -3% | [4]; at 3.7 µM 12% | [5]; at 1.2 µM 5% | [5]; [17] 44% | [6]; at 1.2 µM 0% | [6]; at 3.7 µM 34% | [6]; [17] 29% | [7]; at 1.2 µM 5% | [7]; at 3.7 µM 36% | [8]; [17] -5% | [9]; at 1.2 µM -11% | [9]; at 3.7 µM 11% | [9]; at 11.0 µM 62% | [10]; [17] 9% | [11]; at 1.2 µM -2% | [11]; at 3.7 µM 20%
active: [1]; at 11.0 µM 97% | [1]; at 33.0 µM 99% | [1]; at 100.0 µM 98% | [2]; at 33.0 µM 99% | [2]; at 100.0 µM 99% | [3]; at 11.0 µM 98% | [3]; at 33.0 µM 99% | [3]; at 100.0 µM 98% | [4]; at 11.0 µM 79% | [4]; at 33.0 µM 99% | [4]; at 100.0 µM 99% | [5]; at 3.7 µM 91% | [5]; at 11.0 µM 97% | [5]; at 33.0 µM 98% | [5]; [18] 99% | [5]; at 50.0 µM 99.5% | [5]; at 100.0 µM 98% | [6]; at 11.0 µM 89% | [6]; at 33.0 µM 99% | [6]; [18] 100% | [6]; at 50.0 µM 99.8% | [6]; at 100.0 µM 99% | [7]; at 11.0 µM 99% | [7]; at 33.0 µM 99% | [7]; at 100.0 µM 99% | [8]; [18] 99% | [8]; at 50.0 µM 99.6% | [9]; at 33.0 µM 99% | [9]; at 100.0 µM 99% | [10]; [18] 99% | [10]; at 50.0 µM 98.3% | [11]; [17] 75% | [11]; at 11.0 µM 93% | [11]; at 33.0 µM 98% | [11]; [18] 100% | [11]; at 50.0 µM 99.7% | [11]; at 100.0 µM 98%
